{"source": "the supplement of paper PMC7669877", "note": "± gives the uncertainty stated by the source."}
{"test_system": "Candidatus Liberibacter solanacearum in potato hairy roots", "experiment": "relative CLso titer (% of untreated control); higher = less inhibition of bacterial titer", "conditions": "10 µM; 72 h", "method": "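Primary screen of ~220 Spectrum collection (MicroSource) compounds at 10 µM (0.1% DMSO) on Candidatus Liberibacter solanacearum-infected potato hairy roots in multi-well plates (Gamborg B-5 medium, vacuum infiltrated, 21 °C, dark, 72 h). CLso titer was measured by qPCR of 16S rDNA normalised to potato RPL2 (2^-ddCq), pairwise-standardised against untreated controls, averaged over two biological replicates and expressed as % of untreated.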", "units": {"relative CLso titer": "%"}}
{"smiles": "CN(C)CCC=C1c2ccccc2COc2ccccc21", "relative CLso titer": "88.8 ± 1.1"}
{"smiles": "COC(=O)Nc1nc2cc(C(=O)c3ccccc3)ccc2[nH]1", "relative CLso titer": "84 ± 10"}
{"smiles": "CCCNC(=O)NS(=O)(=O)c1ccc(Cl)cc1", "relative CLso titer": "38.9 ± 4.5"}
{"smiles": "CO[C@@]1(NC(=O)C2SC(=C(C(N)=O)C(=O)O)S2)C(=O)N2C(C(=O)O)=C(CSc3nnnn3C)CS[C@@H]21", "note": "(some centres undefined)", "relative CLso titer": "138 ± 17"}
{"smiles": "CO/N=C(\\C(=O)N[C@@H]1C(=O)N2C(C(=O)O)=C(COC(N)=O)CS[C@H]12)c1ccco1", "relative CLso titer": "149 ± 29"}
{"smiles": "CC1(C)OC(=O)NC1=O", "relative CLso titer": "65.8 ± 3.9"}
{"smiles": "CC1=C(/C=C/C(C)=C/C=C/C(C)=C/C(=O)O)C(C)(C)CCC1", "relative CLso titer": "132 ± 9.7"}
{"smiles": "CC1=C(C(=O)O)N2C(=O)[C@@H](NC(=O)[C@H](N)c3ccc(O)cc3)[C@H]2SC1", "relative CLso titer": "49.7 ± 6.2"}
{"smiles": "CC1=C(C(=O)O)N2C(=O)[C@@H](NC(=O)[C@H](N)C3=CCC=CC3)[C@H]2SC1", "relative CLso titer": "114 ± 86"}
{"smiles": "CN(C)CCOC(C)(c1ccccc1)c1ccccn1", "note": "(centres undefined)", "relative CLso titer": "109 ± 7.3"}
{"smiles": "C=C1c2cccc(O)c2C(=O)C2=C(O)[C@]3(O)C(=O)C(C(N)=O)=C(O)[C@@H](N(C)C)[C@@H]3[C@@H](O)[C@H]12", "relative CLso titer": "79.1 ± 26"}
{"smiles": "CN(C)[C@@H]1C(O)=C(C(N)=O)C(=O)[C@@]2(O)C(O)=C3C(=O)c4c(O)ccc(Cl)c4[C@@](C)(O)[C@H]3C[C@@H]12", "relative CLso titer": "35.8 ± 4.5"}
{"smiles": "CCCOc1cc(N)ccc1C(=O)OCCN(CC)CC", "relative CLso titer": "102 ± 10"}
{"smiles": "C[C@@H]1O[C@@H]1P(=O)(O)O", "relative CLso titer": "155 ± 15"}
{"smiles": "CC(=O)OCC1=C(C(=O)O)N2C(=O)[C@@H](NC(=O)CSc3ccncc3)[C@H]2SC1", "relative CLso titer": "70.6 ± 0.88"}
{"smiles": "CC1(C)[C@@H](OC(=O)CCC(=O)O)CC[C@]2(C)[C@H]3C(=O)C=C4[C@@H]5C[C@@](C)(C(=O)O)CC[C@]5(C)CC[C@@]4(C)[C@]3(C)CC[C@@H]12", "relative CLso titer": "132 ± 30"}
{"smiles": "Cc1cccc(Nc2ccccc2C(=O)O)c1C", "relative CLso titer": "98.7 ± 20"}
{"smiles": "CCS(=O)(=O)CCn1c([N+](=O)[O-])cnc1C", "relative CLso titer": "116 ± 0.28"}
{"smiles": "O=C(N[C@H](CO)[C@H](O)c1ccc([N+](=O)[O-])cc1)C(Cl)Cl", "relative CLso titer": "57.2 ± 12"}
{"smiles": "COc1cc(NS(=O)(=O)c2ccc(N)cc2)ncn1", "relative CLso titer": "60.3 ± 11"}
{"smiles": "C=C1CC[C@H](O)C/C1=C/C=C1\\CCC[C@]2(C)[C@@H]([C@H](C)/C=C/[C@H](C)C(C)C)CC[C@@H]12", "relative CLso titer": "113 ± 37"}
{"smiles": "C[C@]12CC[C@@H]3c4ccc(O)cc4CC[C@H]3[C@@H]1CC[C@@H]2OC(=O)CCC1CCCC1", "relative CLso titer": "150 ± 44"}
{"smiles": "CCOC(=O)c1cccc(N)c1", "relative CLso titer": "113 ± 8.9"}
{"smiles": "CCCCCCCCNC(C)C(O)c1ccc(SC(C)C)cc1", "note": "(centres undefined)", "relative CLso titer": "80.3 ± 5.9"}
{"smiles": "Cn1c([N+](=O)[O-])cnc1COC(N)=O", "relative CLso titer": "81.53 ± 0.13"}
{"smiles": "O=C1c2cccc(O)c2C(=O)c2c(O)cccc21", "relative CLso titer": "82.5 ± 46"}
{"smiles": "CN(C)CCOC(c1ccc(Cl)cc1)c1ccccn1", "note": "(centres undefined)", "relative CLso titer": "35.2 ± 4.8"}
{"smiles": "CCCCNc1cc(C(=O)O)cc(S(N)(=O)=O)c1Oc1ccccc1", "relative CLso titer": "105 ± 14"}
{"smiles": "Cc1onc(-c2ccccc2Cl)c1C(=O)N[C@@H]1C(=O)N2[C@@H]1SC(C)(C)[C@@H]2C(=O)O", "relative CLso titer": "46.2 ± 1.5"}
{"smiles": "CN(C)CC[C@@H](c1ccc(Cl)cc1)c1ccccn1", "relative CLso titer": "48.1 ± 3.8"}
{"smiles": "CCCCOc1cc(C(=O)NCCN(CC)CC)c2ccccc2n1", "relative CLso titer": "147 ± 76"}
{"smiles": "COC1=CC(=O)C[C@@H](C)[C@]12Oc1c(Cl)c(OC)cc(OC)c1C2=O", "relative CLso titer": "67.3 ± 13"}
{"smiles": "NCCCCCC(=O)O", "relative CLso titer": "39.2 ± 4.1"}
{"smiles": "COc1ccc2c3c1O[C@H]1C[C@@H](O)C=C[C@@]31CCN(C)C2", "relative CLso titer": "104 ± 28"}
